In the supplement of paper PMC3334620:
Over roughly 33,000 sequences, “E-score (-0.5 to 0.5)” has its median near -0.041; the highest 2% begin near 0.37. The list comes from a sample in which the highest values are over-represented; it also holds similar and randomly drawn sequences.

molecular target: T1, Ecm22 (UniProt Q05958); assay: PBM E-score (8-mer binding enrichment) (E-score (-0.5 to 0.5)); higher = stronger / more preferred TF binding; settings: protein concentration: 200 nM; construct: GST-full length
T1 sequence: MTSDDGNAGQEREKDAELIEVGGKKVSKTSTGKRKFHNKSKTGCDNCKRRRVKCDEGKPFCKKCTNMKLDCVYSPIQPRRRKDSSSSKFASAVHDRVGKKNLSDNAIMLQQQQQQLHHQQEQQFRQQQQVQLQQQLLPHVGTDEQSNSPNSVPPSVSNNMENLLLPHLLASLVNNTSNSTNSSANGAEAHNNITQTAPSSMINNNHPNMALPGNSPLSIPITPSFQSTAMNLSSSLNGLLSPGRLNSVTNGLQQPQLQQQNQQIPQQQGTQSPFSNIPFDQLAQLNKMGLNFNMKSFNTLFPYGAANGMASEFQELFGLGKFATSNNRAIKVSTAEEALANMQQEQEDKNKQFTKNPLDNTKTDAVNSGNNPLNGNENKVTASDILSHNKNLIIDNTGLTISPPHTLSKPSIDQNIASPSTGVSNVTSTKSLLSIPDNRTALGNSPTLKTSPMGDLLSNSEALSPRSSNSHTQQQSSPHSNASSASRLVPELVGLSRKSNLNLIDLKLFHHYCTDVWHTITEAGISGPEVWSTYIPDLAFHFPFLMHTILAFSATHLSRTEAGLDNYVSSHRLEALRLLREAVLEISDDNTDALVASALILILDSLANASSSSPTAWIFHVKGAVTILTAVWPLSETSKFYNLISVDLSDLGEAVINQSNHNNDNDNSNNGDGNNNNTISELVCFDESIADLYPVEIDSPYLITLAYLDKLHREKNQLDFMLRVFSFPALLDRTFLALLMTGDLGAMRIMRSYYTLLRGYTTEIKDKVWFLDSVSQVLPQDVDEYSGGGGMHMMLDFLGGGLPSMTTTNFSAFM
Method: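 Universal 'all 10-mer' protein binding microarrays (Agilent AMADID 015681) probed with GST-tagged S. cerevisiae TFs (full-length or DBD) made by in vitro transcription/translation (PURExpress), about 100-200 nM. Bound TF was detected with fluorescent anti-GST. Each ungapped 8-mer (which stands for itself and its reverse complement) is scored by the PBM enrichment score (E-score), a modified Wilcoxon-Mann-Whitney statistic from -0.5 to +0.5, computed with the Universal PBM Analysis Suite. Scale: above 0.35 generally sequence-specific binding.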

Sequence	PBM E-score
CTTGTGGC	-0.239
ACCTCGTG	0.251
ATGGACAT	-0.107
ATGGACTG	-0.151
AGTATAAA	0.241
AGATCCGG	-0.0497
AACTTGGT	0.0861
AGGGAGAT	-0.275
TAGGGAAA	-0.0897
AGTATACG	0.433
GAATCGAC	0.163
AGGGCTAC	-0.117
ATTCGTGA	-0.00041
TACGAGAA	0.462
GCCCGCAC	-0.0245
ACTTTACG	0.394
GAACGAGA	0.464
CCACGAAC	0.201
CCGAGGGA	-0.0341
AGTACACG	0.238
CCGAAACG	0.288
TGAGTAAA	-0.13
AAACGGTT	0.262
TGTACGAA	0.48
ATGGAACC	-0.0738

Sequence	PBM E-score
ATCTCACG	-0.0833
AGTTCTTG	-0.0776
GCTTCGCA	0.193
ATACGGCA	0.404
AAAGGGTC	-0.109
CACTCGAA	0.0641
GATACGTA	0.253
ACGCTCAA	0.0449
GGCGTTTA	0.166
GCGTAAAA	0.217
CCCGTAAC	0.189
GCGTACAA	0.243
ACCTCTAG	-0.137
CGAGGACA	0.0726
AACCCAGC	-0.207
AACGAACC	0.408
TATGGGAA	-0.0838
ACACGAGG	0.324
CCTACAGC	-0.318
CATACGTC	0.0749
GATCGTTA	0.211
GCGTTCAA	0.0639
CCCAACCA	0.0792
CAGGCGCA	-0.24
ACCAGGCT	-0.198

Sequence	PBM E-score
AACGACTG	0.393
GACCAGGA	-0.0856
ACCGTCGT	0.404
ACAACTGT	-0.148
AACTGTTC	-0.177
CGTTCCTA	0.439
GCGAACTA	0.114
CCACGTTA	0.0599
CGGATACA	0.162
AGGTTTGC	-0.153
GGCAACGA	0.417
AATACGAC	0.429
TGTCGTAA	0.428
GCACGACC	-0.219
CATACGCG	0.269
GTTTCGGA	0.215
TCGCATAA	0.388
GTGGGTCA	-0.308
CCTCGTCG	0.218
CGTTCCTC	0.452
CACGTAAG	0.0432
CCTCGGCA	0.165
GCAGAGAC	-0.357
CCCCCGAG	-0.231
ACGGCACT	0.0515

Sequence	PBM E-score
GTTCGTAA	0.427
AACTCTTC	0.0679
CGCGTACA	0.269
ATTTTACC	0.06
ATCATCTC	0.0439
CACGACTC	0.0577
AATGGCTG	-0.124
ATCGTTAG	0.201
CCGACCTA	0.0401
AAGCGGTA	0.145
GTGTTTCA	-0.0721
CGGATCTA	0.0938
CTAGACAG	-0.189
AAACGAGG	0.476
CTACGATA	0.311
CACGATTA	0.1
AGCATCAG	-0.0729
GCGAAGTA	0.112
CAAGGGAG	0.062
CGCCGTAC	0.408
ACATCGTC	0.0184
GCTACGAC	0.426
CGCGAGAG	0.233
ACCGTACA	0.371
GAGAGACC	-0.21

Sequence	PBM E-score
CCCGTTCG	0.196
CCAACGAG	0.093
CGTGGCGC	0.0496
CCGTATCC	0.337
GCATGCCA	0.0106
CTCGTAAG	0.44
GCCCGTAC	0.396
CGTCGATC	0.0984
AACGATGG	0.374
CAATGGGC	-0.209
AGAGAGCT	-0.169
ATCTCGTA	0.466
AAGCGTGT	-0.18
GTACGAAA	0.467
CAAGTATG	-0.112
AGCAATAA	-0.127
AGCGTGGG	-0.0957
ATCGACGA	-0.00044
CGCATACA	0.111
ACAACGAA	0.257
ACAGCCCT	-0.279
CGGCCGTA	0.34
ACGAGGGA	0.41
ATCTCGGC	0.0673
GCTACCTA	-0.156

Sequence	PBM E-score
CGTATGAC	0.407
AAGCGCAC	0.0929
CGGACCCG	0.21
CGATACAA	0.148
GAAACGAA	0.414
CCACCGGG	-0.108
TCGAGCCA	-0.126
AGGAGCCT	-0.308
ATGATACA	-0.0736
AACGAGAA	0.424
CTGCGGGC	-0.163
ATCTGTAG	-0.116
AGCGAACA	0.198
AACCTTTC	-0.0282
AGACGAGG	0.202
GGTGTGAC	-0.177
ACGAAACT	0.369
ACGAACCC	0.28
CCCCTCTA	-0.112
AAGTTTGT	-0.176
AGCTGAAA	-0.106
AAAGCTCT	-0.258
GAATACTA	0.141
CATTACCG	-0.025
ACACTGCG	0.0708

Sequence	PBM E-score
ACCCGTAT	0.391
CGTTTACC	0.435
GGTCTAAC	-0.0964
GATCGGGA	0.0412
AATTGCTA	-0.0544
ACTGTGAG	-0.105
CCACGAGG	0.00398
AGGAGCTC	-0.0307
AACGAACT	0.354
CTCGCTTA	0.41
CAGGAGAC	0.0295
AAGGTACG	0.434
CACAGAAC	0.00026
CGAGCAAC	0.168
CCAGAGAA	0.0432
CCCCTAGG	-0.307
CGCGGATA	0.188
CACGTTAC	-0.046
CGCCGTTC	0.362
ATCGTTTC	0.365
GCGTTCCA	0.141
TTCGAGAA	0.149
